Screens: PubChem BioAssay, Sanford-Burnham Center for Chemical Genomics
H9c2 protect – modulators protecting cardiomyocytes from myocardial damage; H9c2 cardiomyocytes, H2O2 injury protection, ATPLite, 2 h; AID 588492; protection from H2O2 cell death, % at 20 µM; 360,000 compounds, 0.63% hits;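 active means compounds giving at least 50% protection of heart cells from peroxide-induced death in the single-dose screen, raw or plate-pattern-corrected value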;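 further: 0% = DMSO wells with peroxide and 100% = DMSO wells without peroxide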
aDG glyco up – alpha-DG glycosylation activation; Pro5-aDG cells, alpha-DG glycosylation AlphaScreen (IIH6); 0% Pro5, 100% B10-LARGE cell signal; activation, % at 10 µM; 360,000 compounds, 0.22% hits;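 active means activation of at least 8% versus controls, or a plate z-score of at least 8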;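 further: Pro5 are CHO cells carrying HIG-tagged alpha-DG that lacks glycosylation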
PfGluPho inh – PfG6PD (Plasmodium falciparum) enzyme inhibition; 350,000 compounds, 0.78% hits; PfGluPho enzyme, NADPH resazurin-diaphorase fluorescence; AID 504690; inhibition, % at 20 µM;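 active means inhibition reaching at least a set limit at 20 µM in the primary screen, cut at about 59% in these data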;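 further: 0% = DMSO wells with substrate and 100% = DMSO wells lacking glucose-6-phosphate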
FAS TE block – FAS thioesterase (human) inhibition; 360,000 compounds, 0.67% hits; AID 602261; P49327; recombinant FAS-TE, OMFH fluorogenic substrate, fluorescence endpoint; inhibition, % at 15 µM;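 active means compounds whose normalised, plate-corrected inhibition of enzyme fluorescence in the single-dose primary screen is 50% or more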;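 further: 0% = DMSO with enzyme and 100% = substrate without enzyme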
Target sequence (P49327 whole entry, looked up): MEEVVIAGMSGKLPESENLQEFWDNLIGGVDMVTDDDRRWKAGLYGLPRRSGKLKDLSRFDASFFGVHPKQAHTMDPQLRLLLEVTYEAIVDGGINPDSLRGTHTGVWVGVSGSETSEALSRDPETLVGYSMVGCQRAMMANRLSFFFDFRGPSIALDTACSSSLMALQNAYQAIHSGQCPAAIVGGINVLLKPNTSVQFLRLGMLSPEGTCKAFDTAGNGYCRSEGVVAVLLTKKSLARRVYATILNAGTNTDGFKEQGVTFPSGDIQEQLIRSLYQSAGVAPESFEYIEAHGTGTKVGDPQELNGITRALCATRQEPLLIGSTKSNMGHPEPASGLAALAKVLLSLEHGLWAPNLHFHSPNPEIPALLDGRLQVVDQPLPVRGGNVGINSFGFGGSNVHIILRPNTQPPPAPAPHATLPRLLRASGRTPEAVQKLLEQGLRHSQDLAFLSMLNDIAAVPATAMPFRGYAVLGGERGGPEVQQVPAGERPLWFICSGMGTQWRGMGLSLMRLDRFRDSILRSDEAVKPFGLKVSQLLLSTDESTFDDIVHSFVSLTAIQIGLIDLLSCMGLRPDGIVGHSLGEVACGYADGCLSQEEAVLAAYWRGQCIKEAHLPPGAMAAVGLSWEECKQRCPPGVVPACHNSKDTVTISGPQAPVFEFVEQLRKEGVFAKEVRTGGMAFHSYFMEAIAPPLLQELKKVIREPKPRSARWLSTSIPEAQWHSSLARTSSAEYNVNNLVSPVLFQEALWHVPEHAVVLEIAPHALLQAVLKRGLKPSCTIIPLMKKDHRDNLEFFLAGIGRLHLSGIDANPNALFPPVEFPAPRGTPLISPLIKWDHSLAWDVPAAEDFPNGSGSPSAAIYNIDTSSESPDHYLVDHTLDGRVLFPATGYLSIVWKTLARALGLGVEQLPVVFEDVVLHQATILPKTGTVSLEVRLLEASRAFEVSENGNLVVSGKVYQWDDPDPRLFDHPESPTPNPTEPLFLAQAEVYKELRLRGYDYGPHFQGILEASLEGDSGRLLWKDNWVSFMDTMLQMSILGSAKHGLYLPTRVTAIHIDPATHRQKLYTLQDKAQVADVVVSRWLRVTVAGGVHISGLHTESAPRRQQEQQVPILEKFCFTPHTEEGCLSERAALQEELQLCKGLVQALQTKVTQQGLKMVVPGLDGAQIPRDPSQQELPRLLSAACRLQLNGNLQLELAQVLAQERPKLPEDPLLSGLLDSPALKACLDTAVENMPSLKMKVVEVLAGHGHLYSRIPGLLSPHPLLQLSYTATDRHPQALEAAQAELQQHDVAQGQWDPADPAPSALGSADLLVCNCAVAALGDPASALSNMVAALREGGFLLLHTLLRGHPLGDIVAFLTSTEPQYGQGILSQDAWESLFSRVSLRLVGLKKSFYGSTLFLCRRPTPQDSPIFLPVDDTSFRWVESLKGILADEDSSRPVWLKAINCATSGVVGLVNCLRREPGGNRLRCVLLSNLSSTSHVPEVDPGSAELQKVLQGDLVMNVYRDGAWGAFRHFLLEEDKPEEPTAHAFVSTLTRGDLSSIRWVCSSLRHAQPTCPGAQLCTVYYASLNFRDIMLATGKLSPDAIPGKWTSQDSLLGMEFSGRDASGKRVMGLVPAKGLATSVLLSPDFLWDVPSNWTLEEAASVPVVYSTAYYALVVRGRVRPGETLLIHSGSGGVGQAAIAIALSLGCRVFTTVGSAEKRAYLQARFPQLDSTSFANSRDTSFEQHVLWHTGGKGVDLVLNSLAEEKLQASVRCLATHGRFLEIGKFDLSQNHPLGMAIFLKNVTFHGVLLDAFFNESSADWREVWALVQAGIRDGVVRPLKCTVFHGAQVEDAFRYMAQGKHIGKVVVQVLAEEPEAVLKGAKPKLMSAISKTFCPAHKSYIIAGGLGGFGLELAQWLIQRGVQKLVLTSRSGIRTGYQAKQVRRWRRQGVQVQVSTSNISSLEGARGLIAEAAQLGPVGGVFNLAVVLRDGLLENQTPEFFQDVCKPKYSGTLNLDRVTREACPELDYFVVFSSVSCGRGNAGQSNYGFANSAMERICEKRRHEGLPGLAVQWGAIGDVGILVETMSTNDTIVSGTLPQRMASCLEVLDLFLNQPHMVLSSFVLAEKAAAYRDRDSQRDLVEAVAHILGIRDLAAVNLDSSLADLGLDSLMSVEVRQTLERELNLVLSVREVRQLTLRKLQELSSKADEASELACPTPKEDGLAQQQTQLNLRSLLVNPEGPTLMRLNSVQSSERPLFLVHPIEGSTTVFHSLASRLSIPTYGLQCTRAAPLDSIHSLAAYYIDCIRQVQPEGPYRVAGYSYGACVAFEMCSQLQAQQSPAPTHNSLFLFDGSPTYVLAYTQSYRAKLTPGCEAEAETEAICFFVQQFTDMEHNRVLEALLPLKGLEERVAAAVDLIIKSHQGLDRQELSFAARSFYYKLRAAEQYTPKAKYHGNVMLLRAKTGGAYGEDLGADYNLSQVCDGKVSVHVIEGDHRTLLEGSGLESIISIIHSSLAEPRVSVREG
CRFBP-R2 agonist – agonists of human CRF-binding protein/CRF-R2 receptor complex | HEK293 CRF-R2/CRF-BP, calcium dye fluorescence (FLIPR); percent of saturating CRF peptide response | activation, % at 13.2 µM | 350,000 compounds, 0.46% hits | AID 588473;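 active means activation of at least 50%, plus an integration ratio under a set limit after plate pattern correction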;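 further: plate controls were neutral control wells without compound for no effect and CRF at EC100 for full effect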
CRFBP-R2 block – antagonists of CRF-binding protein/CRF-R2 receptor complex; AID 588475; HEK293 CRF-R2/CRF-BP, CRF-induced calcium fluorescence; 350,000 compounds, 0.59% hits; inhibition, % at 11.8 µM;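 active means inhibition of the ligand-induced calcium signal above about 50% at the single tested concentration, limit read from the data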
PfG6PD confirm – PfG6PD inhibition, single-dose confirmed; shares compounds with PfGluPho inh; recombinant PfGluPho, NADPH-diaphorase-resazurin fluorescence; inhibition, % at 20 µM; 2,400 compounds, 34% hits; AID 504753;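 active means inhibition of at least 50% at 20 µM in any single replicate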;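 further: 0% = DMSO with substrate and 100% = DMSO lacking glucose-6-phosphate substrate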
Diaph ctr 10uM – diaphorase inhibition or oxidation at 10 uM NADPH; shares compounds with PfGluPho inh; diaphorase-coupled resazurin reduction, fluorescence, NADPH 10 uM; inhibition, % at 20 µM; 820 compounds, 39% hits; AID 504862;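 active means average inhibition reaching 50% or more with the compound at 20 µM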;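 further: resorufin red fluorescence formed as diaphorase reduces resazurin using NADPH; 0% = DMSO with enzyme and 100% = DMSO without enzyme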
Diaph ctr 30uM – inhibits diaphorase or oxidizes, flagging false PfG6PD hits; 820 compounds, 29% hits; Diaphorase/resazurin coupled assay, resorufin fluorescence, 30 uM NADPH; shares compounds with PfGluPho inh; inhibition, % at 20 µM;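 active means inhibition averaging 50% or more, tested at 20 µM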;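 further: 0% = DMSO with enzyme and 100% = DMSO wells lacking diaphorase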
* hit, by the source's call. Most compounds without a hit are left out; they make up all but 3.2% or so of the library.

Cc1nc(Nc2cnc(/C=C/c3cc(C(=O)Nc4cccc(C(F)(F)F)c4)ccc3C)cn2)cc(N2CCNCC2)n1 was read as PfGluPho inh 62*, CRFBP-R2 agonist 16, CRFBP-R2 block -48 and PfG6PD confirm -12.
For CCc1cccc(CC)c1NC(=O)CSc1nnc(C2CC2)n1C the results were H9c2 protect 2, aDG glyco up 0, PfGluPho inh 1, FAS TE block -11, CRFBP-R2 agonist -1 and CRFBP-R2 block 11.
For COc1cc(/C=C/C(=O)Nc2nnc(CC(C)(C)C)s2)cc(OC)c1OC the results were H9c2 protect -4, aDG glyco up 0, PfGluPho inh 59*, FAS TE block -6, CRFBP-R2 agonist -1, CRFBP-R2 block -12 and PfG6PD confirm 35.
For COc1ccc(S(=O)(=O)N2CCOCC2)cc1NC(=O)CSc1nnc(C2CC2)n1C the results were H9c2 protect 4, aDG glyco up 1, PfGluPho inh -3, FAS TE block -3, CRFBP-R2 agonist 0 and CRFBP-R2 block 9.
Screening CCCOc1ccc(Cc2c(O)nc(SC)[nH]c2=O)cc1 returned H9c2 protect 8, aDG glyco up 0, PfGluPho inh 0, FAS TE block -5, CRFBP-R2 agonist -2 and CRFBP-R2 block -17.
For CC(OC(=O)C1CCN(S(=O)(=O)c2ccc(C(C)(C)C)cc2)CC1)C(=O)N(C)C1CCCCC1 (stereo unspecified) the results were H9c2 protect -10, aDG glyco up 0, PfGluPho inh -8, FAS TE block 31, CRFBP-R2 agonist 0 and CRFBP-R2 block 11.
Screening CC(Oc1ccccc1)C(=O)Nc1cccc([N+](=O)[O-])c1 (stereo unspecified) returned H9c2 protect 1, aDG glyco up 1, PfGluPho inh -12, FAS TE block 23, CRFBP-R2 agonist -3 and CRFBP-R2 block 13.
C(=N\NC1=Nc2cccc3cccc1c23)/c1ccccn1 was read as H9c2 protect 1, aDG glyco up 0, PfGluPho inh 65*, FAS TE block 9, CRFBP-R2 agonist 2, CRFBP-R2 block -16 and PfG6PD confirm 14.
Cc1ccc(NS(=O)(=O)c2cccc(C(=O)Nc3cccnc3)c2)c(C)c1 was read as H9c2 protect -4, aDG glyco up 0, PfGluPho inh 4, FAS TE block 6, CRFBP-R2 agonist -2 and CRFBP-R2 block -11.
For Oc1ccc(Cl)cc1/C=C/c1ccc2cccc(O)c2n1 the results were H9c2 protect -17, aDG glyco up 0, PfGluPho inh 74*, FAS TE block 12, CRFBP-R2 agonist 3, CRFBP-R2 block 3 and PfG6PD confirm -5.
For NC(=O)c1cc([N+](=O)[O-])ccc1NCc1ccccn1 the results were H9c2 protect 3, aDG glyco up 0, PfGluPho inh 3, FAS TE block 1, CRFBP-R2 agonist 1 and CRFBP-R2 block -3.
`COc1cc(/C=N/N=C2/NC(=O)C(Cc3ccccc3)S2)ccc1O` (stereo unspecified) gave H9c2 protect -8, aDG glyco up 0, PfGluPho inh -3, FAS TE block -3, CRFBP-R2 agonist 0 and CRFBP-R2 block -8.
CCOc1ccccc1NC(=O)CSc1nnc(-c2cnccn2)n1CC was read as H9c2 protect -2, aDG glyco up 1, PfGluPho inh 73*, FAS TE block -9, CRFBP-R2 agonist 1, CRFBP-R2 block -8 and PfG6PD confirm 48.
Screening Cc1ccc(C(=O)Nc2sc(C)c(C)c2C(=O)c2ccccc2)cc1 returned H9c2 protect -10, aDG glyco up 0, PfGluPho inh 82*, FAS TE block 28, CRFBP-R2 agonist 1, CRFBP-R2 block -17 and PfG6PD confirm 24.
